Many of the other results were omitted from the sample, so hits are more common in it than they were.
TTR transcr act = TTR transcription activators in neuroblastoma reporter cells, primary screen, cell-based, luminescence, SH-SY5Y, TTR promoter Gaussia luciferase | 100% = recombinant luciferase protein wells | activation, % at 16.7 µM | 92,000 tested, 1.3% active;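 active = activation above the mean of all tested compounds plus 3 SD, cut at about 9.5% in these data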;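 also: cells exposed to compounds for one day before reading; 0% = median of all test compound wells on the plate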
HuH7 TTR inh = TTR promoter reporter inhibitors in hepatoma cells, counter-screen for TTR transcription activator project, cell-based, luminescence, HuH7 hepatoma; shares compounds with TTR transcr act; AID 1117279, 2014; HuH7 TTR promoter-Gaussia luciferase reporter; inhibition, % at 16.7 µM; 1,100 tested, 4% active;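 active = average inhibition above the solvent-only control wells' mean plus 3 SD, cut at about 15% in these data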;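 also: 0% = cells with DMSO only and 100% = cells with inhibitor control FD; inhibitors lower well luminescence so higher value means more inhibition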
TTR act confirm = TTR transcription activators, retest, confirmation, cell-based, luminescence, SH-SY5Y, triplicate. 1,100 tested, under 10 active. shares compounds with TTR transcr act. SHSY5Y TTR promoter Gaussia luciferase; 100% = purified Lucia enzyme wells, no cells. AID 1117280, 2014. activation, % at 16.7 µM;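 active = mean activation above a set limit taken from the earlier primary screen, cut at about 11% in these data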;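 also: 0% = DMSO-treated cells and 100% = recombinant Lucia luciferase without cells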
An asterisk follows results filed as active.

Results for COc1ccc(-c2c3c(nc4sc5c(=O)[nH]c(C)nc5c24)CCC3)cc1 ?
TTR transcr act: 16*; HuH7 TTR inh: -6; TTR act confirm: -1

How did CC1(c2nnnn2-c2ccc3c(c2)OCCO3)CSCC(=O)N1CCc1c[nH]c2ccccc12 (stereo not given) do in these assays?
TTR transcr act: -1

What do the screens show for `COc1ccc2[nH]c(C)c(C(=O)CN3CCOCC3)c2c1`?
TTR transcr act: 16*; HuH7 TTR inh: -10; TTR act confirm: 0

What do the screens show for `Cc1ccc(C2CC(c3ccccc3)=NN2C(=S)Nc2ccccc2)o1` (stereo not given)?
TTR transcr act: 11*; HuH7 TTR inh: 25*; TTR act confirm: 0

What do the screens show for `Cc1cccc(C(=O)NNC(=O)c2ccccc2C)c1`?
TTR transcr act: -2

How did Cc1ccccc1C(=O)n1ccc2ccc(-c3ccc4ccn(Cc5ccccc5)c4c3)cc21 do in these assays?
TTR transcr act: 1

What do the screens show for `Cc1ccc(C(=O)NCCCc2ccccc2)s1`?
TTR transcr act: 67*; HuH7 TTR inh: -7; TTR act confirm: 1

What do the screens show for `CCOC(=O)N1CCN(C(=O)C[C@H]2C(=O)N(Cc3ccc(OC)cc3)C3=CCCC[C@@]32C(=O)OCC)CC1`?
TTR transcr act: 1

Results for COc1ccc(N(C(=O)CNC(=O)c2ccco2)C(C(=O)NC2CCCC2)c2ccncc2)cc1 (stereo not given) ?
TTR transcr act: -1

What do the screens show for `CN(C)c1ccc(C(=O)OCC(=O)N2CCCCCC2)cc1`?
TTR transcr act: -2

Results for COc1ccc2c(c1)C[C@@H]1CC(C)(C)CN1S2(=O)=O ?
TTR transcr act: 9

Results for O=C1CCCN2N=C(SCC(=O)Nc3ccc([N+](=O)[O-])cc3)SC2=N1 ?
TTR transcr act: 32*; HuH7 TTR inh: -10; TTR act confirm: -1

How did CC(C)(C)OC(=O)N1CCC(N[C@@H](Cc2ccccc2)C(=O)NCC(c2ccccc2)c2ccccc2)(C(=O)NC2CCCCC2)CC1 do in these assays?
TTR transcr act: 2

How did CCCCN1CCS(=O)(=O)N(Cc2cn(Cc3cccc(Cl)c3)nn2)C(C(=O)OC)C1 (stereo not given) do in these assays?
TTR transcr act: 0

What do the screens show for `C[C@H]1[C@@H](OC(=O)Nc2ccccc2C(F)(F)F)CC[C@@]23CCCN2C(=O)CCC[C@@H]13`?
TTR transcr act: 4

How did CN(C)c1ccc(NC(=O)Cn2ncn3c(cc4ccccc43)c2=O)cc1 do in these assays?
TTR transcr act: -1

How did O=C(Cc1nnc(NC(=O)Nc2ccc(F)cc2)s1)Nc1ccccc1 do in these assays?
TTR transcr act: 3

How did CC(OC(=O)CN1C(=O)c2ccccc2C1=O)C(=O)NC1CCCCC1 (stereo not given) do in these assays?
TTR transcr act: 14*; HuH7 TTR inh: -12; TTR act confirm: 0

Results for CN(CCc1ccccc1)C(=O)c1ccc(NC(=O)Cc2cccc(NC(=O)C3CCN(C(=O)C4CCCCC4)CC3)c2)cc1 ?
TTR transcr act: 11*; HuH7 TTR inh: -14; TTR act confirm: 1

Results for CC(C)(N[C@@H](Cc1c[nH]c2ccccc12)C(=O)NCCCc1ccccc1)C(=O)NCc1ccccc1 ?
TTR transcr act: -1

Results for Cn1cnnc1SCC(=O)Nc1ccc(Oc2ccccc2)cc1 ?
TTR transcr act: 0

What do the screens show for `O=C(OCC#CCSc1nnc(-c2cccc3ccccc23)o1)c1ccncc1`?
TTR transcr act: -1

What do the screens show for `C=CCCC[C@H]1OC(=O)[C@H](C)NC(=O)[C@H](C(C)C)NC(=O)[C@@H]2CCCN2C(=O)[C@H](Cc2ccccc2)OC(=O)[C@@H](C(C)C)N(C)C(=O)[C@H](C(C)C)NC(=O)C1(C)C`?
TTR transcr act: 2

What do the screens show for `CN1C2=N[C@@H](c3ccccc3)CC(=O)N2/C(=C\c2ccccc2)[C@H]1c1ccccc1`?
TTR transcr act: 0

Results for Cc1ccc(NC(=O)c2cccc(NC(=O)CC3SC(N4CCCCC4)=NC3=O)c2)nc1 (stereo not given) ?
TTR transcr act: 9.8*; HuH7 TTR inh: -6; TTR act confirm: 0

How did C[C@H]1[C@H](N)CC[C@@]23CCCN2C(=O)CCC[C@@H]13 do in these assays?
TTR transcr act: 0

Results for COc1ccccc1NC(=O)NNC(=O)c1cc2ccccc2cc1O ?
TTR transcr act: 0

Results for COc1ccc(OC)c(NC(=O)C2CC2c2ccccc2)c1 (stereo not given) ?
TTR transcr act: -2

What do the screens show for `O=C1CN(C(=O)C2CCCCC2)C=CN1CCc1ccccc1Br`?
TTR transcr act: 0

How did CC(C)(C)OC(=O)NCCc1ccccc1/C=C/S(=O)(=O)NCc1ccccc1 do in these assays?
TTR transcr act: -1

What do the screens show for `CCOC(=O)C1CCN(C(=O)C(C)(C)NC(=O)Nc2ccc(Cl)cc2Cl)CC1`?
TTR transcr act: 0

How did CCCCCCCCN1C(=O)[C@@H](CC(=O)NCC2CCCCC2)C[C@@]2(C(=O)OC)C1=C[C@H](COCc1ccccc1)O[C@@H]2C do in these assays?
TTR transcr act: 2

What do the screens show for `COC(=O)CC1C(=O)NCCN1C(=O)OC(C)(C)C` (stereo not given)?
TTR transcr act: -2

Assay outcomes from PubChem BioAssay.
